In publication PMC7862700, “An all-to-all approach to the identification of sequence-specific readers for epigenetic DNA modifications on cytosine”:

How the values were obtained:
Assay in all cases: DAPPL (digital affinity profiling via proximity ligation, sequencing); 10 mM Tris-HCl pH 7.5, 50 mM NaCl, 1 mM DTT, 4% glycerol, room temperature, 30 min; GST-TFs on glutathione beads, 16-mer random dsDNA library, 0.1% formaldehyde crosslink after washing; high values mean tight binding
FLI1 = target: T1, FLI1 (Homo sapiens, UniProt Q01543 1-452); settings: protein: recombinant; tags: N-terminal GST; dsDNA, one strand shown
T1 sequence: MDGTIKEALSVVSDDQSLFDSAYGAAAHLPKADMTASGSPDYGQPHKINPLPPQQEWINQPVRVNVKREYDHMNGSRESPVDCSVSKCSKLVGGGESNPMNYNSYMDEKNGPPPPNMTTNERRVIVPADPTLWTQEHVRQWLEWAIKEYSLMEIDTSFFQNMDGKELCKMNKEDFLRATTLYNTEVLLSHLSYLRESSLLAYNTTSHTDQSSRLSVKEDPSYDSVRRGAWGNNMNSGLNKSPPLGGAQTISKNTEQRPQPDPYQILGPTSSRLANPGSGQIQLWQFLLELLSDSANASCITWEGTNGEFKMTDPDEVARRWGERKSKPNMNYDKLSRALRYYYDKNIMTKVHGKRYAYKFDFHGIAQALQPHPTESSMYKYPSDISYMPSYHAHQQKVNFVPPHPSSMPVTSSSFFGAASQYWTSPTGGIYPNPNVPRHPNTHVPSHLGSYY
Summary of the method: (§1)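 Human transcription factors carrying a GST fusion were produced in yeast, bound to glutathione beads, tagged with DNA barcodes and pooled together with a tag-only sample. Each pool was held with 200 nmole of a random double-stranded 16-mer DNA library in Tris/NaCl/DTT/glycerol buffer for 30 min at room temperature, then washed, crosslinked in 0.1% formaldehyde, proximity-ligated with BsaI/T4 ligase (1 h, 37 °C), PCR-amplified and sequenced on an Illumina NextSeq500. Binding signal is the read frequency of each hexamer for a given factor divided by its frequency in the tag-only sample.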

ELK1 = target: T2, ELK1 (Homo sapiens, UniProt P19419 1-428); settings: protein: recombinant; tags: N-terminal GST; dsDNA, one strand shown
T2 sequence: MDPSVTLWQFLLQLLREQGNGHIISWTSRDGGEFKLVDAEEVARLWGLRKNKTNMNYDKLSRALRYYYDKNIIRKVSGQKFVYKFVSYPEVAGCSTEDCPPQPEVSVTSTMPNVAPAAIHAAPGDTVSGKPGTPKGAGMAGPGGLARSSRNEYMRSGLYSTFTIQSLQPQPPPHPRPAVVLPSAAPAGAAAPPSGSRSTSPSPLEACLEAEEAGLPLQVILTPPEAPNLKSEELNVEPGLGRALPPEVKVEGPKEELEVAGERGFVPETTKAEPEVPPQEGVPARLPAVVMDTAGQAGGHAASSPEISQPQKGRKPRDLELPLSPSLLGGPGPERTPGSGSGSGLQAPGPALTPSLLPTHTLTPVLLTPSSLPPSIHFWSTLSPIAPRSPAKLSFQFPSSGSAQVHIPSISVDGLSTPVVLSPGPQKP
Summary of the method: as §1

GABPA = target: T3, GABPA (Homo sapiens, UniProt Q06546 1-454); settings: protein: recombinant; tags: N-terminal GST; dsDNA, one strand shown
T3 sequence: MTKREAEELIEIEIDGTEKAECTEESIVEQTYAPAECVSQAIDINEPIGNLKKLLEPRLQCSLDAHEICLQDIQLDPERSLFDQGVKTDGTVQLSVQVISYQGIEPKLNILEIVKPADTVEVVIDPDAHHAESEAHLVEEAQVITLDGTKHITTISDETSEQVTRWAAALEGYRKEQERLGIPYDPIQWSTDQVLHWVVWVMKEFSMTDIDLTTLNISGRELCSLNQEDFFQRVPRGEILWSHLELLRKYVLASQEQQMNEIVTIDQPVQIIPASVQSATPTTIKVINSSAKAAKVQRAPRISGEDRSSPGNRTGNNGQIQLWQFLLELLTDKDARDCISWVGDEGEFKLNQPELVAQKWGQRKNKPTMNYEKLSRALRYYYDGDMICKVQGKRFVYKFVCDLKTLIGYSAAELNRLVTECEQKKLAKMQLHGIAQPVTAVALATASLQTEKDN
Summary of the method: as §1

ERG = target: T4, ERG (Homo sapiens, UniProt P11308 1-479); settings: protein: recombinant; tags: N-terminal GST; dsDNA, one strand shown
T4 sequence: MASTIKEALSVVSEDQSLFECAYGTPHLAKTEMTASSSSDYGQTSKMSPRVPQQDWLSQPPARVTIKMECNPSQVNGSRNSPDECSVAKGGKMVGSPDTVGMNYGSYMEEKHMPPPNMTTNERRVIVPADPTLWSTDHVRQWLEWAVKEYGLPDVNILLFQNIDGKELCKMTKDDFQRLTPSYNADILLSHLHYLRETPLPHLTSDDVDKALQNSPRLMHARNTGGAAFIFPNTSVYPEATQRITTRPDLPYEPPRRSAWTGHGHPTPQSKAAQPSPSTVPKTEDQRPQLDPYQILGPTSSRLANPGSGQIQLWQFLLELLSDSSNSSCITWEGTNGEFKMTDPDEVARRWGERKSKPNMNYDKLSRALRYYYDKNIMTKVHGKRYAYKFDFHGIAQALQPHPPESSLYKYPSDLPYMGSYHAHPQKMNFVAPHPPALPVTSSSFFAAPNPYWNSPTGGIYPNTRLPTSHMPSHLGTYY
Summary of the method: as §1

ELF1 = ELF1 (Homo sapiens, UniProt P32519 1-619); settings: protein: recombinant; tags: N-terminal GST; dsDNA, one strand shown
ELF1, sequence (P32519 whole entry): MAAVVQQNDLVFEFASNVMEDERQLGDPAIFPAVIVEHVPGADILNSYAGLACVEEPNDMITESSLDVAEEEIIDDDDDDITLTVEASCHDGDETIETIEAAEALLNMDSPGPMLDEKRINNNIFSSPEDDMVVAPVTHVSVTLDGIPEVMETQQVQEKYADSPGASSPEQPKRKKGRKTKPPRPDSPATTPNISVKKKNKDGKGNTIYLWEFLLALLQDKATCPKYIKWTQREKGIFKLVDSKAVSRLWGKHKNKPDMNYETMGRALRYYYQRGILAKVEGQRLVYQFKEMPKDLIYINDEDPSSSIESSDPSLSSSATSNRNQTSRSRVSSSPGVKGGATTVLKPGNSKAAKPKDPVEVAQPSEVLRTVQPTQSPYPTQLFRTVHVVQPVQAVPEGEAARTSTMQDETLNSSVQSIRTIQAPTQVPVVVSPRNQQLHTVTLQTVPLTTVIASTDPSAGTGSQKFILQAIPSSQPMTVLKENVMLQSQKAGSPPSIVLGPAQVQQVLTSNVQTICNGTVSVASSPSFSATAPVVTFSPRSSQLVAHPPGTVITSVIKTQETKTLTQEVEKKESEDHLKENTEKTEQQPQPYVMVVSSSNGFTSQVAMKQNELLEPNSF
Summary of the method: as §1

EHF = target: T5, EHF (Homo sapiens, UniProt Q9NZC4 1-300); settings: protein: recombinant; tags: N-terminal GST; dsDNA, one strand shown
T5 sequence: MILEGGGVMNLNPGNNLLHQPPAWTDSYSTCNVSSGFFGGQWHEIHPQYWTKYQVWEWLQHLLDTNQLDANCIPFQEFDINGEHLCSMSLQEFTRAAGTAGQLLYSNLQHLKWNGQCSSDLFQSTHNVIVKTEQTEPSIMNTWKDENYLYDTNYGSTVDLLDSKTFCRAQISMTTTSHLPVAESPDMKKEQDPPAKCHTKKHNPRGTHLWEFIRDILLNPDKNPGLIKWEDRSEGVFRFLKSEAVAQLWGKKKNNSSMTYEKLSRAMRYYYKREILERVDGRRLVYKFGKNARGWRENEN
Summary of the method: as §1

SPI1 = SPI1 (Homo sapiens, UniProt P17947 1-270); settings: protein: recombinant; tags: N-terminal GST; dsDNA, one strand shown
Summary of the method: as §1

SPIB = SPIB (Homo sapiens, UniProt Q01892 1-262); settings: protein: recombinant; tags: N-terminal GST; dsDNA, one strand shown
SPIB, sequence (Q01892 whole entry): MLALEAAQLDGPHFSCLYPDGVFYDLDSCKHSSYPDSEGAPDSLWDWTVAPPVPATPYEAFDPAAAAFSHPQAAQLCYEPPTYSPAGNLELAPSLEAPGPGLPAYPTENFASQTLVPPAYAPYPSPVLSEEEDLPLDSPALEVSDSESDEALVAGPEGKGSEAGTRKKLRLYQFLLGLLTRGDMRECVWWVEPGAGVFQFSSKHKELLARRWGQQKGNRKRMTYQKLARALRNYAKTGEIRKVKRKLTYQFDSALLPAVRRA
Summary of the method: as §1

ELK3 = target: T6, ELK3 (Homo sapiens, UniProt P41970 1-407); settings: protein: recombinant; tags: N-terminal GST; dsDNA, one strand shown
T6 sequence: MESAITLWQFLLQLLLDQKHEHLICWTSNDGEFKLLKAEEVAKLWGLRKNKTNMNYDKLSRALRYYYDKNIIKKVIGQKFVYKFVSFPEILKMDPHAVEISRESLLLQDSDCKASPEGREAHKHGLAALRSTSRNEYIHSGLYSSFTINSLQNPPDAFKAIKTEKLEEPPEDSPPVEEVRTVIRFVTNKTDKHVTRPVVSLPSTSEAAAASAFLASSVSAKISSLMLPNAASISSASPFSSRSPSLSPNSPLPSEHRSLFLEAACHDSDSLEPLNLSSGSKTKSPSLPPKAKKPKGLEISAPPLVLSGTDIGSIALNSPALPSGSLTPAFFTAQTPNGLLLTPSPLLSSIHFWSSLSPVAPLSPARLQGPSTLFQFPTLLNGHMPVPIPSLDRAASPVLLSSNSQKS
Summary of the method: as §1

FEV = target: T7, FEV (Homo sapiens, UniProt Q99581 1-238); settings: protein: recombinant; tags: N-terminal GST; dsDNA, one strand shown
T7 sequence: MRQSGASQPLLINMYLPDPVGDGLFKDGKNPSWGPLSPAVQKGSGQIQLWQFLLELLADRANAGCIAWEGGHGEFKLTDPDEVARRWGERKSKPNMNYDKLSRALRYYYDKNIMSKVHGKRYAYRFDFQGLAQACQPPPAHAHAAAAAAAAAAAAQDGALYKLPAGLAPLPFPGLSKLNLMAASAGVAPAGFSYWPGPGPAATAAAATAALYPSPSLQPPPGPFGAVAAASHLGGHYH
Summary of the method: as §1

ETV5 = ETV5 (Homo sapiens, UniProt P41161 1-510); settings: protein: recombinant; tags: N-terminal GST; dsDNA, one strand shown
ETV5, sequence (P41161 whole entry): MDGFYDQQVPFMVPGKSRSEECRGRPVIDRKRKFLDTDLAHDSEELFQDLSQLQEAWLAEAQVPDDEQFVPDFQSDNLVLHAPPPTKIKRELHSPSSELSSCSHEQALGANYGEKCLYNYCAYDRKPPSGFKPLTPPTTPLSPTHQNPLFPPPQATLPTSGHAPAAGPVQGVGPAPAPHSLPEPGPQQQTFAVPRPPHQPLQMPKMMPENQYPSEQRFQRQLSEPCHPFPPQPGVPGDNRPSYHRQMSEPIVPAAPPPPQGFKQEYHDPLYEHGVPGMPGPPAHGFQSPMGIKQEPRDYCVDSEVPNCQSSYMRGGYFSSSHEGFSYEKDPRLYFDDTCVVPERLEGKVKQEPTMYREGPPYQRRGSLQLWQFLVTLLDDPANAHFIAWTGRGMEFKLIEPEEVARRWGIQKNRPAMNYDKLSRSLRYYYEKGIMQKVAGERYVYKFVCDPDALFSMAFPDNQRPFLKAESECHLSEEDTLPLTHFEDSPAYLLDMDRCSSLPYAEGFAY
Summary of the method: as §1

HSF1 = HSF1 (Homo sapiens, UniProt Q00613 1-529); settings: protein: recombinant; tags: N-terminal GST; chain copies: 3; dsDNA, one strand shown
HSF1, sequence (Q00613 whole entry): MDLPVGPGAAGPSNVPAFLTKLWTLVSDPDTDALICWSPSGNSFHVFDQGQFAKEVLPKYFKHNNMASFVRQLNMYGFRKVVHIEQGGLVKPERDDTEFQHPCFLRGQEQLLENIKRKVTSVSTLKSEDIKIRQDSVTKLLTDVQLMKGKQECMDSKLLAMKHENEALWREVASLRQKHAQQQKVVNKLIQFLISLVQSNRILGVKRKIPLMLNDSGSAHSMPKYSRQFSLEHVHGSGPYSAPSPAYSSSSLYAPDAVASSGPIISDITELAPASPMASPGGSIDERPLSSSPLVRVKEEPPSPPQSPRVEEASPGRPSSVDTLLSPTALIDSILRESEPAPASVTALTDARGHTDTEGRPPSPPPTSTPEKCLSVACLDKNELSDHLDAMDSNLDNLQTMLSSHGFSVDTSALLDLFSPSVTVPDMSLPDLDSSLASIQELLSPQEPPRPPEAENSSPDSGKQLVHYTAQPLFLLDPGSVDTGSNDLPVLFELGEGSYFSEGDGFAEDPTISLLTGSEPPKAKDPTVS
Summary of the method: as §1

SPIC = target: T8, SPIC (Homo sapiens, UniProt Q8N5J4 1-248); settings: protein: recombinant; tags: N-terminal GST; dsDNA, one strand shown
T8 sequence: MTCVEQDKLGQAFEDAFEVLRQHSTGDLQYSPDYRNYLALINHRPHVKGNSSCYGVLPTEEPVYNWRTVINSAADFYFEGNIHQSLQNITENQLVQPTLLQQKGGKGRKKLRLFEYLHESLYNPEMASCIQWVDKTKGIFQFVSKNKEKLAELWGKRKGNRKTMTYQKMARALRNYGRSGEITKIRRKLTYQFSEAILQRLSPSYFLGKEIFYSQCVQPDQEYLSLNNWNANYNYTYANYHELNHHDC
Summary of the method: as §1

ELF4 = ELF4 (Homo sapiens, UniProt Q99607 1-663); settings: protein: recombinant; tags: N-terminal GST; dsDNA, one strand shown
ELF4, sequence (Q99607 whole entry): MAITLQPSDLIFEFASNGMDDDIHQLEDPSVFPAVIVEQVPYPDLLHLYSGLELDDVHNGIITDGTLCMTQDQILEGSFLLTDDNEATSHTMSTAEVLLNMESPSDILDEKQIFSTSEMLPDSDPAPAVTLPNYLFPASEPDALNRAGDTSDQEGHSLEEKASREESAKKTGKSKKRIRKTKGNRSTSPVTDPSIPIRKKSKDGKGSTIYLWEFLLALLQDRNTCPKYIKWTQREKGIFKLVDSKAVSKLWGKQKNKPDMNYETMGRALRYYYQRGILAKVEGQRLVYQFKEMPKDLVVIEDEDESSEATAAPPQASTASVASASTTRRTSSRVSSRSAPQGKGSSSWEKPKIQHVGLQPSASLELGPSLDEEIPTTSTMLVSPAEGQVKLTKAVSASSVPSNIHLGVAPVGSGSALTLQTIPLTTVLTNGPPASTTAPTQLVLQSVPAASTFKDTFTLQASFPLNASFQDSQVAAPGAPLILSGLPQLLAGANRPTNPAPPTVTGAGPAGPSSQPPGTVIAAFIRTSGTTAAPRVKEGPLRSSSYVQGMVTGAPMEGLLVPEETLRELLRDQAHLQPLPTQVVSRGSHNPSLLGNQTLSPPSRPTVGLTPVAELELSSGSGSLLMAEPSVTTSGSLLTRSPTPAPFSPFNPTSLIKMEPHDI
Summary of the method: as §1

ELK4 = target: T9, ELK4 (Homo sapiens, UniProt P28324-2 1-405); settings: protein: recombinant; tags: N-terminal GST; dsDNA, one strand shown
T9 sequence: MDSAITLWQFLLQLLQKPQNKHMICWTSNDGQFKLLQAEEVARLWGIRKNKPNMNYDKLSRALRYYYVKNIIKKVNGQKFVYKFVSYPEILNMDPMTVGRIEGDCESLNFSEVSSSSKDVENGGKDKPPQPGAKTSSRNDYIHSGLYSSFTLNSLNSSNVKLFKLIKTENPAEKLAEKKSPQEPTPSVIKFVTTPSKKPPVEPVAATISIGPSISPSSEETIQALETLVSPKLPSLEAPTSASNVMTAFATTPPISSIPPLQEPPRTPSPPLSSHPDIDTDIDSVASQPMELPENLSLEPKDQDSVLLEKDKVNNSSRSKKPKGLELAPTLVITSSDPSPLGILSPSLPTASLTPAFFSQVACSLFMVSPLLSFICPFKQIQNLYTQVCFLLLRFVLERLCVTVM
Summary of the method: as §1

ETV2 = target: T10, ETV2 (Homo sapiens, UniProt O00321 1-342); settings: protein: recombinant; tags: N-terminal GST; dsDNA, one strand shown
T10 sequence: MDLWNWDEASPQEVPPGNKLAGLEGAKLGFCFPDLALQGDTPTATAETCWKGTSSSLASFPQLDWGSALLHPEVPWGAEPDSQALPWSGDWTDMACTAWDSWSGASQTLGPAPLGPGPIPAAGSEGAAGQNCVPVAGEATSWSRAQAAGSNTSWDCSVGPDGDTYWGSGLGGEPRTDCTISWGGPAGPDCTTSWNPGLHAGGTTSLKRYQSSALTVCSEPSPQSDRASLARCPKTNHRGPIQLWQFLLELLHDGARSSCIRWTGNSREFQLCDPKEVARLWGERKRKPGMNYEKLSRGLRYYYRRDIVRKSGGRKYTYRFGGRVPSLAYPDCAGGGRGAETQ
Summary of the method: as §1

ELF3 = target: T11, ELF3 (Homo sapiens, UniProt P78545 1-371); settings: protein: recombinant; tags: N-terminal GST; dsDNA, one strand shown
T11 sequence: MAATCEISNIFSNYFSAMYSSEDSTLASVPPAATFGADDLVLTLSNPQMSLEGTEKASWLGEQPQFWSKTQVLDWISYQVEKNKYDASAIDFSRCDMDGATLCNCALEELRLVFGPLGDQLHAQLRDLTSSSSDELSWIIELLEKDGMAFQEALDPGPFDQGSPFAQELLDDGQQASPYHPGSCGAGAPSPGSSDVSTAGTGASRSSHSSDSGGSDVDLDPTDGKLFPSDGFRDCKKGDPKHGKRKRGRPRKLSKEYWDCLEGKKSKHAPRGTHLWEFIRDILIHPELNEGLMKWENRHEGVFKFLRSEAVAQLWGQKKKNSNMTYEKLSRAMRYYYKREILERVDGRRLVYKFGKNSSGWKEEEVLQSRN
Summary of the method: as §1

CRX = CRX (Homo sapiens, UniProt O43186 1-299); settings: protein: recombinant; tags: N-terminal GST; dsDNA, one strand shown
CRX, sequence (O43186 whole entry): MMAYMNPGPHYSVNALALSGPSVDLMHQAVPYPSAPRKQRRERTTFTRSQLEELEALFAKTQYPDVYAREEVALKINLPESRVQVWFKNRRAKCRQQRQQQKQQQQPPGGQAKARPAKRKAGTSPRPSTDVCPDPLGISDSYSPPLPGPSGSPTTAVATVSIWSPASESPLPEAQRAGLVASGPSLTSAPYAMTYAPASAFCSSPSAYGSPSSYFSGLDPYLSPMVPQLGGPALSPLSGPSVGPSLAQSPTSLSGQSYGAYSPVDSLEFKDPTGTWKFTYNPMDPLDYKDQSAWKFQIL
Summary of the method: as §1

ETV1 = ETV1 (Homo sapiens, UniProt P50549 1-477); settings: protein: recombinant; tags: N-terminal GST; dsDNA, one strand shown
ETV1, sequence (P50549 whole entry): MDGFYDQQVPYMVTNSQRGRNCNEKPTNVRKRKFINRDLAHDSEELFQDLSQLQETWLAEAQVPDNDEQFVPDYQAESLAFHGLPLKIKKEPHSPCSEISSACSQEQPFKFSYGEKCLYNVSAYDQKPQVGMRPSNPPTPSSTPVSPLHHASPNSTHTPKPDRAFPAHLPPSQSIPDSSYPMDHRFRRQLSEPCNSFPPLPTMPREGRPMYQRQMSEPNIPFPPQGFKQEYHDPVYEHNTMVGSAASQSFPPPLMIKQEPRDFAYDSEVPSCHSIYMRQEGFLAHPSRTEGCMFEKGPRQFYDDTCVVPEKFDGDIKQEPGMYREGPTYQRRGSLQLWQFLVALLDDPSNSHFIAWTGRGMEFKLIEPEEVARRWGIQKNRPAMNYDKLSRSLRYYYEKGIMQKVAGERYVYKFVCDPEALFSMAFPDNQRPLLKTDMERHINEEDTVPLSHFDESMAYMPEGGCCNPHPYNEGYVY
Summary of the method: as §1

Sequence: AAATGG
- binding signal (FLI1): 1.52 fold enrichment (6-mer frequency, TF over GST control)
- binding signal (ELK1): 1.42 fold enrichment (6-mer frequency, TF over GST control)
- binding signal (GABPA): 1.49 fold enrichment (6-mer frequency, TF over GST control)
- binding signal (ERG): 1.56 fold enrichment (6-mer frequency, TF over GST control)
- binding signal (ELF1): 1.49 fold enrichment (6-mer frequency, TF over GST control)
- binding signal (EHF): 1.55 fold enrichment (6-mer frequency, TF over GST control)
- binding signal (SPI1): 1.59 fold enrichment (6-mer frequency, TF over GST control)
- binding signal (SPIB): 1.43 fold enrichment (6-mer frequency, TF over GST control)
- binding signal (ELK3): 1.47 fold enrichment (6-mer frequency, TF over GST control)
- binding signal (FEV): 1.42 fold enrichment (6-mer frequency, TF over GST control)
- binding signal (ETV5): 1.56 fold enrichment (6-mer frequency, TF over GST control)
- binding signal (HSF1): 1.27 fold enrichment (6-mer frequency, TF over GST control)
- binding signal (SPIC): 1.51 fold enrichment (6-mer frequency, TF over GST control)
- binding signal (ELF4): 1.49 fold enrichment (6-mer frequency, TF over GST control)
- binding signal (ELK4): 1.5 fold enrichment (6-mer frequency, TF over GST control)
- binding signal (ETV2): 1.47 fold enrichment (6-mer frequency, TF over GST control)
- binding signal (ELF3): 1.48 fold enrichment (6-mer frequency, TF over GST control)
- binding signal (CRX): 1.22 fold enrichment (6-mer frequency, TF over GST control)
- binding signal (ETV1): 1.5 fold enrichment (6-mer frequency, TF over GST control)
